The source of these data is PubChem BioAssay (NCATS).

The target of assay [1] is Lysosomal acid glucosylceramidase (Homo sapiens) (UniProt P04062). As to the kind of experiment: Glucocerebrosidase-p2 (AID 348; in the data active = potency below about 10 µM; also: potency is read from the fitted curve at half-maximal effect). Conditions: purified GBA, blue fluorogenic substrate, 40 min. The method in brief:
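Normal human glucocerebrosidase (0.2 nM) with blue fluorogenic substrate (80 uM final) in citrate/phosphate pH 5.9 with 10mM sodium taurocholate, 0.01% tween-20; 40 min RT, NaOH/glycine stop; fluorescence Ex 365/Em 440; AC50 from a titration from 0.6 nM upwards.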

A short description of assay [2]: Stat Signaling Pathway (AID 446; active = well fitted curve in either direction with a large enough effect, not every such curve was filed as active;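 also: ME-180 cervical cancer cells given 40 pM IL-6 alongside compound; SIE-controlled beta-lactamase reporter measured as 460/530 nm FRET emission ratio; % is scaled to controls: 0 for no effect and ±100 for the full control effect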). To be noted: ME-180 SIE beta-lactamase reporter, IL-6 stimulated, 5 h; at 7.69 µM (top of the series) unless noted. The method in brief: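 Compound effects on IL-6-induced STAT reporter activity were measured in ME-180 cells. After overnight culture, cells were co-treated with 40 pM IL-6 for 5 hrs before beta-lactamase substrate loading at room temperature.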

Assay [3] deals with Glucocorticoid receptor (Homo sapiens) (UniProt P04150). As to the kind of experiment: GR-EFC Redistribution (AID 451). Also: potency is read from the fitted curve at half-maximal effect. To be noted: CHO-K1 GR-EFC translocation, beta-gal luminescence, 2 h. The method, boiled down:
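Translocation of GR-ED fusion to nuclear EA restores b-gal, read by luminescence after 1 h room-temperature detection. Engineered CHO-K1 biosensor cells, 1,000/well, exposed 2 h at 37 C to titrations up to 46 uM final.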

The target in assay [4] is Mitogen-activated protein kinase 10 (Mus musculus) (UniProt Q61831). Kind of assay: JNK3 AlphaScreen Assay (AID 530; active = well fitted curve in either direction with a large enough effect, not every such curve was filed as active;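 also: kinase came from lysate of stimulated human HepG2 cells; signal reports phosphorylation of biotinylated GST-cJun 1-79 at Ser73 with 10 µM ATP; % is scaled to controls: 0 for no effect and ±100 for the full control effect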). The method, boiled down:
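qHTS titrations with 15 min compound pre-incubation before adding ATP (10 uM final). Read-out: AlphaScreen of Ser73-phosphorylated biotin-GST-cJun using HepG2 lysate JNK3 activated by IL-1β and TNFα.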

Assay [5] deals with Cytochrome P450 3A4 (Homo sapiens) (UniProt P08684). Kind of assay: qHTS Assay for Inhibitors and Substrates of Cytochrome P450 3A4 (AID 884; active = well fitted curve in the direction sought with a large enough effect; an effect the other way counts as inactive or inconclusive; also: % is scaled to controls: 0 for no effect and ±100 for the full control effect; nearly all actives have a fitted effect of over 50% in size). The method in brief: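 Luminescent readout of luciferin produced by CYP3A4 (20 nM) dealkylation of Luciferin-PPXE, 25 uM (its KM). NADPH-driven reaction ran 60 min at RT after 10 min compound preincubation; data scaled to 57 uM ketoconazole as 100% inhibition.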
Background: In qHTS, concentration-response curves come from the screen itself.

Assay [6] can be described thus: qHTS Assay for Lipid Storage Modulators (AID 1519). To be noted: Drosophila S3 cells, BODIPY lipid droplet/cell ratio, laser cytometry, cells loaded with oleic acid; for activity change, negative = inhibition: at 57.5 µM (top of the series). The method, boiled down:
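Cells seeded at 5,000 per well were treated with compounds over a concentration series and loaded with oleic acid (400 uM, as added). Lipid droplet fluorescence (488 nm excitation, 500-530 nm channel) was read by laser-scanning cytometry and normalized to 20 uM Triacsin C.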

The nature of assay [7]: Primary qHTS for small molecule stabilizers of the endoplasmic reticulum resident proteome: Secreted ER Calcium Modulated Protein (SERCaMP) assay (AID 1508630; active = well fitted curve in the direction sought with a large enough effect; an effect the other way counts as inactive or inconclusive; also: % is scaled to controls: 0 for no effect and ±100 for the full control effect). The method in brief:
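The SH-SY5Y reporter protocol was run at 3 concentrations up to 38.3 uM (primary) or 11 concentrations (follow-up): 16 h compound, 100 nM thapsigargin for 4 h, then extracellular luciferase luminescence.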

Assay [8] can be described thus: AP1 Signaling Pathway (AID 357; active = well fitted curve in either direction with a large enough effect, not every such curve was filed as active;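 also: ME-180 reporter cells stimulated with EGF at its EC50 level; % is scaled to controls: 0 for no effect and ±100 for the full control effect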). To be noted: ME-180 (cervical carcinoma) AP-1-bla reporter, EGF-induced, beta-lactamase ratio, 5 h; at 7.69 µM (top of the series) unless noted. The method, boiled down: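 Beta-lactamase reporter under AP-1 response element, ME-180 background. Stimulus: EC50 EGF. Compound exposure 5 h, 37 °C. Detection: CCF4, 2.5 h RT, 460/530 nm. Values: AC50 from titration.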

Assay [9] deals with Cytochrome P450 1A2 (Homo sapiens) (UniProt P05177). As to the kind of experiment: p450-cyp1a2 (AID 410). Also: potency is read from the fitted curve at half-maximal effect.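 As to activity change, negative = inhibition: -100% = full effect of reference inhibitor.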 The method, boiled down: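 Luminescent demethylation readout: Luciferin-ME (100uM, equal to Km) turned over by 20nM CYP1A2 for 60 min at room temperature after NADPH regeneration addition, following 10 min compound preincubation. Normalization used 57 uM furafylline as full inhibition.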

The target of assay [10] is Glucocorticoid receptor (Homo sapiens) (UniProt P04150). Kind of assay: GR-GFP Redistribution (AID 450;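 active = compounds whose dose series gives a full or clear partial fitted curve of increased nuclear translocation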; also: potency is read from the fitted curve at half-maximal effect). To be noted: U2OS GR-GFP nuclear translocation, laser cytometry, 2 h.
Assay [11] has as its target 3',5'-cyclic-AMP phosphodiesterase 4B (Homo sapiens) (UniProt Q07343). Kind of assay: qHTS Assay for Inhibitors of PDE-IV (AID 607; active = well fitted activation curve with a large enough effect in the main read-out, with a control signal flat, not every such curve was filed as active; also: % of control where 0% means no effect). The method, boiled down: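 ACTOne HEK293 cells carry a modified cAMP-gated CNG channel and express endogenous PDE4; plated 1000 cells/well, compounds up to 22.9 uM final. Membrane-potential dye fluorescence (ex 535/em 590) was read; parental cells received 10 uM forskolin + 100 uM RO 20-1724.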

The target in assay [12] is Cytochrome P450 3A4 (Homo sapiens) (UniProt P08684). Kind of assay: qHTS Assay for Activators of Cytochrome P450 3A4 (AID 885; active = well fitted curve in the direction sought with a large enough effect; an effect the other way counts as inactive or inconclusive; also: nearly all actives have a fitted effect of over 65% in size). The method in brief:
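CYP3A4 activity: Luciferin-PPXE O-dealkylation, 25uM substrate, 200mM KPO4, RT throughout. Read-out is luciferase luminescence; higher values reflect activation.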

Assay [13] in a line: Confirmation and Secondary Assay for Modulators of Hemoglobin Beta Chain Splicing at IVS2 654 locus (AID 910; active = well fitted curve in the direction sought with a large enough effect; an effect the other way counts as inactive or inconclusive;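 also: HeLa cells stably carrying EGFP split by mutant beta-globin IVS2-654 intron; per-well total GFP intensity by laser scanning cytometry after 2-day treatment; % of control where 0% means no effect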). The method, boiled down:
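Readout: per-well total peak green fluorescence (488 nm ex, 500–520 nm em) from objects 5–250 µm, reflecting correct splicing of an EGFP-654 reporter. Compounds were applied for 2 days at 37 °C to overnight-plated HeLa EGFP-654 cells; controls were DMSO and 500 nM IVS2-654 PNA.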

In assay [14] the target is Ubiquitin carboxyl-terminal hydrolase 1 (Homo sapiens) (UniProt O94782). As to the kind of experiment: Inhibitors of USP1/UAF1: Pilot qHTS (AID 504865; active = well fitted curve in the direction sought with a large enough effect; an effect the other way counts as inactive or inconclusive;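 also: rhodamine fluorescence freed from ubiquitin-rhodamine substrate followed over time; top concentration of the series differs between compounds; % is scaled to controls: 0 for no effect and ±100 for the full control effect; nearly all actives have a fitted effect of over 35% in size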). The method, boiled down: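 Deubiquitinase activity followed as kinetic rhodamine fluorescence release from 150 nM Ub-Rho. 1 nM USP1/UAF1 with compound, after 15 min room-temperature preincubation, in HEPES pH 7.8 buffer containing TCEP, EDTA, BSA and Tween-20.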

Assay [15] can be described thus: NFAT Signaling Pathway (AID 444; active = well fitted curve in either direction with a large enough effect, not every such curve was filed as active). Conditions: Jurkat NFAT-bla M1, carbachol, beta-lactamase ratio, 5 h; at 7.69 µM (top of the series) unless noted. The method in brief: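 Read-out: CCF4 FRET ratio (460 nm/530 nm) after 1 h RT dye loading, used for %activity and AC50 from titration series. Cells: Jurkat NFAT-β-lactamase/M1 line, treated with compound plus 1 uM carbachol for 5 h, 37 °C.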

[16] abbreviates: measured here: cell count channel max response.
Setting [17] is: measured here: lipid channel max response.

Results filed as inconclusive are left out. Calls of active or inactive are those of the source. Unless noted, calls follow the shape of the full dose curve.

Sequence of Lysosomal acid glucosylceramidase (Homo sapiens) (P04062 whole entry, looked up): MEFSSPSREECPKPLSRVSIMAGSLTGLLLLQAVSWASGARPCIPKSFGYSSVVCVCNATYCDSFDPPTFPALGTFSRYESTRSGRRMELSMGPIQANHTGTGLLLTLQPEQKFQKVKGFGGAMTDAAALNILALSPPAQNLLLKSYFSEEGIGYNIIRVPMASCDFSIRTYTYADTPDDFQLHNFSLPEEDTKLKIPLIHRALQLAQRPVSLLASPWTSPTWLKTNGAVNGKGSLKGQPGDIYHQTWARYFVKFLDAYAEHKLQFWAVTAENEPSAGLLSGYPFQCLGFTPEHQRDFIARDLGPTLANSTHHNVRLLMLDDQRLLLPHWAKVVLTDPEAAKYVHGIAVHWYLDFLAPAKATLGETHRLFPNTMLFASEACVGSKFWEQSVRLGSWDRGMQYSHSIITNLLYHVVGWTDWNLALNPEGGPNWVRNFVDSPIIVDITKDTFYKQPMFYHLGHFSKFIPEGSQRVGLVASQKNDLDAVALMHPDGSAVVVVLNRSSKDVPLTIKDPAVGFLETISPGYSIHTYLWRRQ
Sequence of 3',5'-cyclic-AMP phosphodiesterase 4B (Homo sapiens) (Q07343 whole entry, looked up): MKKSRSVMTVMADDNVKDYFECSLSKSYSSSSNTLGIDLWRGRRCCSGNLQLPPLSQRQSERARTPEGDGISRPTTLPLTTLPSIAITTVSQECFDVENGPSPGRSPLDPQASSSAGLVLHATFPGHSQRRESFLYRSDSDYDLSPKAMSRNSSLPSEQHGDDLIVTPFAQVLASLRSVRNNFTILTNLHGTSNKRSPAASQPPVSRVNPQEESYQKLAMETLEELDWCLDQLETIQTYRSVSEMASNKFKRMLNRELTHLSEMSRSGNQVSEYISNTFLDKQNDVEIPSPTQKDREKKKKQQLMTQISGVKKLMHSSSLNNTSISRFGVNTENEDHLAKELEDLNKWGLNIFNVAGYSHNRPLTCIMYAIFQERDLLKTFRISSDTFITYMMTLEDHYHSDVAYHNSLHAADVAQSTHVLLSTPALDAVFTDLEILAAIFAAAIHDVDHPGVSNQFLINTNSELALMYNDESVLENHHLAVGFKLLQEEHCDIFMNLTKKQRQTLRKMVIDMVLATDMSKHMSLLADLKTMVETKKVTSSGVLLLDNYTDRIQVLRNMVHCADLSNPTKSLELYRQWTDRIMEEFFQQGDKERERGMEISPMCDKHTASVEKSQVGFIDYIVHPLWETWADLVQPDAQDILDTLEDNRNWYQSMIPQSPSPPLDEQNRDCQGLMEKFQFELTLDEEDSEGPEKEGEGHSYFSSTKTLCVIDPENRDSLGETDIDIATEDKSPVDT
Sequence of Cytochrome P450 1A2 (Homo sapiens) (P05177 whole entry, looked up): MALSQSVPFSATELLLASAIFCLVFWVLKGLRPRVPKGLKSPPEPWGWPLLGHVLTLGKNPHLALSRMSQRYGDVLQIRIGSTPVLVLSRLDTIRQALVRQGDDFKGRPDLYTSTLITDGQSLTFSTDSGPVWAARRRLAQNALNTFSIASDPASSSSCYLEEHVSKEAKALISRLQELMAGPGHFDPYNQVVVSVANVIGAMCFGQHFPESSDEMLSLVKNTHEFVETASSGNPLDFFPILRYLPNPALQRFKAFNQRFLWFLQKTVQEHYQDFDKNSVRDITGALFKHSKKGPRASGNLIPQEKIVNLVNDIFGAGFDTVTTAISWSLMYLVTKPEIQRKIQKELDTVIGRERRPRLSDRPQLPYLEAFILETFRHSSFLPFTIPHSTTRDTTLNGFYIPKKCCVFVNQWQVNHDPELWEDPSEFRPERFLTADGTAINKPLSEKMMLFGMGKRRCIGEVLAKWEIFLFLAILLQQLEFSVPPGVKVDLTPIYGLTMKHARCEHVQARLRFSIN
Sequence of Cytochrome P450 3A4 (Homo sapiens) (P08684 whole entry, looked up): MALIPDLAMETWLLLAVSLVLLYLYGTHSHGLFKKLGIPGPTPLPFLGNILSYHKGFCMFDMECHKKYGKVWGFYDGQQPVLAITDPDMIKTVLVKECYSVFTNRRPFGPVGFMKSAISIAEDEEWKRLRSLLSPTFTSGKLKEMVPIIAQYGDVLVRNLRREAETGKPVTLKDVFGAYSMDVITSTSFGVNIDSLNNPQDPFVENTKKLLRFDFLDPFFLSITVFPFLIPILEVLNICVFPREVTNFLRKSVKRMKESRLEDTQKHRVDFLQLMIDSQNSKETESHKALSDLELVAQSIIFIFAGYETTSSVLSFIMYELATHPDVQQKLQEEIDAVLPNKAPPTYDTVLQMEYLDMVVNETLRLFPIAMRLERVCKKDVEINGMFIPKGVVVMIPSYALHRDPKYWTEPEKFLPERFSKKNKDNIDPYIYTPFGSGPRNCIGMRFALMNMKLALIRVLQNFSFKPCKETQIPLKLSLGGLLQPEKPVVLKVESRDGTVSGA
Sequence of Glucocorticoid receptor (Homo sapiens) (P04150 whole entry, looked up, the tested form may be a part): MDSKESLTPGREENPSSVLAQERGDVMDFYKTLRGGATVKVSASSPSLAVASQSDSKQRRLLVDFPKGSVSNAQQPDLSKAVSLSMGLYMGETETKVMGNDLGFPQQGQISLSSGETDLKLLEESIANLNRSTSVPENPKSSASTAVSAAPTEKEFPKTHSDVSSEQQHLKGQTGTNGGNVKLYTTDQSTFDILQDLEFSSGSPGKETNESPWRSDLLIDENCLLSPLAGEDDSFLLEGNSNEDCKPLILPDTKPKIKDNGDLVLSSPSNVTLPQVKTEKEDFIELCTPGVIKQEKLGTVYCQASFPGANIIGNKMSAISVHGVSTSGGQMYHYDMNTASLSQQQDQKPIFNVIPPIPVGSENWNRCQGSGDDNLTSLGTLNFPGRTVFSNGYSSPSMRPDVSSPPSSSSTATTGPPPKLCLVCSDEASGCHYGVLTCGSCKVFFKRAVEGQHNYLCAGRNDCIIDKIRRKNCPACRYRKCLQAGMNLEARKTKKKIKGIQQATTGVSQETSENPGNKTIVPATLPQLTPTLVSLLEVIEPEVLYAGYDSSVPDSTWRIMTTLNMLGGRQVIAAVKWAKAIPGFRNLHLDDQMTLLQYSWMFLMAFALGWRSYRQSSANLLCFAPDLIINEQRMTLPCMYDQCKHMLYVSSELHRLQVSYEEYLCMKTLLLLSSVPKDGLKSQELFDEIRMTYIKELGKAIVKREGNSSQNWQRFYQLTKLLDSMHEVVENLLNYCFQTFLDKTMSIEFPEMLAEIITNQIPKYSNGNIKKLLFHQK
Sequence of Ubiquitin carboxyl-terminal hydrolase 1 (Homo sapiens) (O94782 whole entry, looked up): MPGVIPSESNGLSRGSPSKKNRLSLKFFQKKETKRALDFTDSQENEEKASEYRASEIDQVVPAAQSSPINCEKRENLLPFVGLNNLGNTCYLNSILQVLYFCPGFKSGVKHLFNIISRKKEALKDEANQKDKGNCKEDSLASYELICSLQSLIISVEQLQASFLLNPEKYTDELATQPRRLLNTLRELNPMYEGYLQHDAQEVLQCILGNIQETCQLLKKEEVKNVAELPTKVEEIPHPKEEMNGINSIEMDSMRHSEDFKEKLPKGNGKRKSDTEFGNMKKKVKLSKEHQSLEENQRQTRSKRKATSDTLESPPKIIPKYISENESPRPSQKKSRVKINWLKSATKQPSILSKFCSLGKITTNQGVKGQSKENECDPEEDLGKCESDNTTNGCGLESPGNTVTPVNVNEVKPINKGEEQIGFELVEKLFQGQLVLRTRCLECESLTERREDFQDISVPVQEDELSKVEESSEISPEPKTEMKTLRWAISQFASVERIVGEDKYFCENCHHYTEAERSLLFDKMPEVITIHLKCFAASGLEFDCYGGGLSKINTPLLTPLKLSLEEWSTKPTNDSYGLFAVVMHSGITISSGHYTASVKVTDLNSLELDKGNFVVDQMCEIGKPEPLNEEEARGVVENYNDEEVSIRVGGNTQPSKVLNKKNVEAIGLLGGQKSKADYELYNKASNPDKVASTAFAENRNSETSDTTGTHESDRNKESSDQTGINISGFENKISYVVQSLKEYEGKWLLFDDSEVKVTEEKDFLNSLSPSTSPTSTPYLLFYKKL

In the case of `O=C(c1cccc(F)c1)N1CCC2(CC1)CCN(c1ccncc1)CC2`, the Potency is > 11.4 µM (inactive) in assay [1] and > 46 µM (inactive) in assay [3]. Moreover, in assay [2], the activity, negative = inhibition is 24% (inactive). The Potency result in assay [4] and in assay [5] was “inactive” throughout. In addition, the activity change, negative = inhibition in assay [6] is -0.521% (inactive). Also, the max response in assay [6] (setting [16]) was -17.2%; in assay [6] (setting [17]), -16.4%. In addition, the result in [7] was inactive.

On to `CC(=O)NCCNc1ncncc1-c1ccccc1C(F)(F)F`, for which the activity change, negative = inhibition is 1.26% (inactive) in assay [8] and -1.77% (inactive) in [6]. The Potency result in assay [9], in assay [4], in assay [11], in assay [12], in assay [13] and in assay [14] was “inactive” each time. Moreover, in assay [2], the activity, negative = inhibition is 6.6% (inactive). Moreover, the Potency in [10] and in assay [3] was > 46 µM (inactive) each time. Further, the values for the max response in assay [6] (setting [16]) and in [6] (setting [17]) were -7.27% and -8.94%, respectively. Further, the outcome in [7] was inactive.

Turning to `CC(=O)N1CCC[C@@]2(CCN(Cc3nccs3)C2)C1`, the activity change, negative = inhibition is 1.66% (inactive) in [8], 8.54% (inactive) in assay [15] and 6.81% (inactive) in [6]. The Potency entry in assay [9], in [4] and in assay [12] was “inactive” in each case. Besides, the activity, negative = inhibition in assay [2] was 4.24% (inactive). In assay [3], the Potency was > 46 µM (inactive). The max response is 16.2% in assay [6] (setting [16]) and 26.9% in assay [6] (setting [17]). Besides, the result in assay [7] was inactive.

Regarding `CC(=O)N1CCC2(CC1)CN(Cc1ccc(C#N)cc1)C2`, the Potency in assay [1] was > 11.4 µM (inactive); in [3], > 46 µM (inactive). The values for the activity change, negative = inhibition in assay [15] and in assay [6] were 0.883% (inactive) and -1.35% (inactive), respectively. The Potency entry in [4] and in assay [11] was “inactive” throughout. For the same compound, the max response is -0.767% in assay [6] (setting [16]) and -0.217% in assay [6] (setting [17]). Also, the result in assay [7] was inactive.

Turning to `O=C(c1ccncc1)N1CCC2(CCN(Cc3nccs3)CC2)CC1`, the activity change, negative = inhibition is 6.32% (inactive) in assay [8] and -1.51% (inactive) in assay [6]. In addition, the Potency result in assay [9] and in assay [11] was “inactive” in each case. In addition, in assay [3], the Potency is > 46 µM (inactive). Besides, the max response in [6] (setting [16]) came to 5.19%; in assay [6] (setting [17]), 5.04%. For the same compound, the result in assay [7] was inactive.

For `Cc1noc(C)c1-c1ccc2ncnc(NC3CC3)c2c1`, the Potency in assay [1] is > 11.4 µM (inactive); in assay [10], > 46 µM (inactive); in assay [3] it was > 46 µM (inactive). Also, the Potency entry in [4], in [11], in [13] and in assay [14] was “inactive” throughout. In addition, the activity change, negative = inhibition in assay [6] is -8.16% (inactive). Further, the max response is -21.4% in assay [6] (setting [16]) and -28.4% in assay [6] (setting [17]). Besides, the outcome in assay [7] was inactive.

`N#Cc1cccc(-c2ccc3ncnc(NCc4cccnc4)c3c2)c1`: the values for the Potency in [1] and in assay [3] were > 11.4 µM (inactive) and > 46 µM (inactive), respectively. Further, the activity change, negative = inhibition in [15] is 21.6% (inactive); in assay [6] it was 7.68% (inactive). Besides, the activity, negative = inhibition in [2] was -12.3% (inactive). Also, the Potency result in [4], in assay [11] and in assay [13] was “inactive” each time. Further, the max response in [6] (setting [16]) is 12%; in assay [6] (setting [17]) it was 20.4%. Besides, the result in assay [7] was inactive.

For `CNc1ncnc2ccc(-c3cccc(NS(C)(=O)=O)c3)cc12`, the values for the activity change, negative = inhibition in [8] and in assay [6] were -20.9% (inactive) and 1.53% (inactive), respectively. Further, the Potency in [9] is 0.316 µM (active); in [10] it was > 46 µM (inactive); in assay [3], > 46 µM (inactive). Also, in [2], the activity, negative = inhibition was -3.45% (inactive). For the same compound, the Potency result in assay [4], in [11], in assay [12] and in assay [13] was “inactive” in each case. In addition, the max response was -9.5% in [6] (setting [16]) and -9.46% in assay [6] (setting [17]). Besides, the outcome in [7] was inactive.
